Results as given in PubChem BioAssay (NCATS).
“And” between values parts separate entries of the source, which are not always exact repeats. Equal entries are not always repeated. Inconclusive results are not listed. The source made the active and inactive calls. Unless noted, calls come from the whole dose curve; as a rule, active = well fitted curve in the direction sought with a large enough effect; inconclusive = small, poorly fitted or top-dose-only effect, or another doubt; inactive = no such curve, though single readings can be large; an effect the other way counts as inactive or inconclusive.

Experiments:
[1] = AP1 Signaling Pathway (AID 357; active = well fitted curve in either direction with a large enough effect, not every such curve was filed as active;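 note: ME-180 reporter cells stimulated with EGF at its EC50 level; % is set by controls: 0 for no effect and ±100 for the full control effect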); conditions: ME-180 AP-1-bla reporter, EGF-induced, beta-lactamase ratio, 5 h
How it was run: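 A ratiometric CCF4 readout (405 nm excitation; 460 and 530 nm emission) quantified AP-1-driven beta-lactamase in ME-180 cells after 5 h with compound and EC50 EGF; AC50 values were derived for activators and inhibitors.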

[2] = target: Cytochrome P450 1A2 (Homo sapiens) (UniProt P05177); assay: p450-cyp1a2 (AID 410; calls by dose curve; note: potency is the fitted concentration of half-maximal effect;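 for activity change, negative = inhibition: -100% = full effect of reference inhibitor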)
Chain of Cytochrome P450 1A2 (Homo sapiens) (P05177 whole entry, looked up): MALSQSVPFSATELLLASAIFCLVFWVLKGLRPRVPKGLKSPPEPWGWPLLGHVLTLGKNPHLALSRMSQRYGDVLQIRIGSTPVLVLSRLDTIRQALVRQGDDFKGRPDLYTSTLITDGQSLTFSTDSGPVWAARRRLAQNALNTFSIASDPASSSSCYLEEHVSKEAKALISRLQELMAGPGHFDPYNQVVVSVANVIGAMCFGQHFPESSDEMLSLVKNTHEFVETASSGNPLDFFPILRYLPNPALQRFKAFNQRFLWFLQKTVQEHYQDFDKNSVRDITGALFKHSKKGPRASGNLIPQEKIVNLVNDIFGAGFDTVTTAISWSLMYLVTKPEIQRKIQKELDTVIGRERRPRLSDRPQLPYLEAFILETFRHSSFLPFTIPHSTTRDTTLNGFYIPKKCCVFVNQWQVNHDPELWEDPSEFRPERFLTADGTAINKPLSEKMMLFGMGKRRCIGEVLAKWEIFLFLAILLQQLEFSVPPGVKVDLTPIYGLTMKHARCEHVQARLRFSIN
How it was run: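 Inhibition was calculated relative to 57 uM furafylline (full inhibition). The reaction used human CYP1A2 at 20nM with Luciferin-ME at its Km, 100uM, driven by an NADPH-regenerating system for 60 min at room temperature.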

[3] = NFAT Signaling Pathway (AID 444; active = well fitted curve in either direction with a large enough effect, not every such curve was filed as active;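 note: carbachol stimulus at about its EC50 of 1 µM final; % is set by controls: 0 for no effect and ±100 for the full control effect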); conditions: Jurkat NFAT-bla M1, carbachol, beta-lactamase ratio, 5 h
How it was run: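 Jurkat cells with NFAT-driven β-lactamase reporter and co-expressed M1 receptor, stimulated with carbachol (final 1 uM, ~EC50), compound titration, 5 h at 37 °C. CCF4 loaded 1 h at RT; 460/530 nm ratio gave %activity and AC50.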

[4] = Stat Signaling Pathway (AID 446; active = well fitted curve in either direction with a large enough effect, not every such curve was filed as active;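 note: ME-180 cervical cancer cells given 40 pM IL-6 alongside compound; SIE-controlled beta-lactamase reporter measured as 460/530 nm FRET emission ratio; % is set by controls: 0 for no effect and ±100 for the full control effect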); conditions: ME-180 SIE beta-lactamase reporter, IL-6 stimulated, 5 h
How it was run: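 Reporter line: ME-180 cervical carcinoma, SIE-beta-lactamase. Treatment: compound with 40 pM IL-6, 5 hrs, 37 C, in low-serum OPTI-MEM with 10 mM HEPES pH 7.3. Detection: 460/530 nm fluorescence.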

[5] = target: Glucocorticoid receptor (Homo sapiens) (UniProt P04150); assay: GR-GFP Redistribution (AID 450;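 active = compounds whose dose series gives a full or clear partial fitted curve of increased nuclear translocation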; note: potency is the fitted concentration of half-maximal effect); conditions: U2OS GR-GFP nuclear translocation, laser cytometry, 2 h
Chain of Glucocorticoid receptor (Homo sapiens) (P04150 whole entry, looked up, the tested form may be a part): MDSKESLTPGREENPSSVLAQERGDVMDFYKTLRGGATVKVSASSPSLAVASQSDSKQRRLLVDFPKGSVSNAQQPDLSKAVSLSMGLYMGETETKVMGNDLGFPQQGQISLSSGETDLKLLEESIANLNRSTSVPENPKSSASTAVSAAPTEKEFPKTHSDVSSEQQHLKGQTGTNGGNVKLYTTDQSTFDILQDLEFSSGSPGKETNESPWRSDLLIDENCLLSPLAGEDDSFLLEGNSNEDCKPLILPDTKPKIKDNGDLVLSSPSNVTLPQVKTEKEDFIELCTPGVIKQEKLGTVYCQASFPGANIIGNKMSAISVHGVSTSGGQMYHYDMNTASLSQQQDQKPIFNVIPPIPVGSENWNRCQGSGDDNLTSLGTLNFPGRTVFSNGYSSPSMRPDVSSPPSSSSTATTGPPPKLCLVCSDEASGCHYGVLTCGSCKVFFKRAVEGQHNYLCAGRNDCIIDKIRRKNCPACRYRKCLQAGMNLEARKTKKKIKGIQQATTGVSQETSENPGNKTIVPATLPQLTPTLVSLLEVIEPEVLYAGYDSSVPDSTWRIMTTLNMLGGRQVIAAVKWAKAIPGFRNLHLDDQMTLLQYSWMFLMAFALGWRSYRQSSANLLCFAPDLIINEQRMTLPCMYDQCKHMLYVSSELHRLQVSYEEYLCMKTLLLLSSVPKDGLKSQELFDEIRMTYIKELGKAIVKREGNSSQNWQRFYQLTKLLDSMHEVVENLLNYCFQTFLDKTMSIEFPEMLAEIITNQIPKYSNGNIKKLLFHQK

[6] = target: Glucocorticoid receptor (Homo sapiens) (UniProt P04150); assay: GR-EFC Redistribution (AID 451; calls by dose curve; note: potency is the fitted concentration of half-maximal effect); conditions: CHO-K1 GR-EFC translocation, beta-gal luminescence, 2 h
How it was run: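 CHO-K1 cells expressing nuclear EA and GR-ED fragments of b-gal; compounds titrated up to 46 uM final, 2 h at 37 C. GR nuclear translocation read as complemented b-gal luminescence after 1 h RT detection.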

[7] = target: Mitogen-activated protein kinase 10 (Mus musculus) (UniProt Q61831); assay: JNK3 AlphaScreen Assay (AID 530; active = well fitted curve in either direction with a large enough effect, not every such curve was filed as active;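 note: kinase came from lysate of stimulated human HepG2 cells; signal reports phosphorylation of biotinylated GST-cJun 1-79 at Ser73 with 10 µM ATP; % is set by controls: 0 for no effect and ±100 for the full control effect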)
How it was run: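 qHTS format: compounds tested as titrations against IL-1beta/TNF-alpha-activated HepG2 lysate JNK3 with biotin-GST-cJun substrate and 10 uM ATP at room temperature. Loss of anti-phospho-cJun AlphaScreen signal indicates inhibition.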

[8] = target: 3',5'-cyclic-AMP phosphodiesterase 4B (Homo sapiens) (UniProt Q07343); assay: qHTS Assay for Inhibitors of PDE-IV (AID 607; active = well fitted activation curve with a large enough effect in the main read-out, with a control signal flat, not every such curve was filed as active; note: % of control where 0% means no effect)
Chain of 3',5'-cyclic-AMP phosphodiesterase 4B (Homo sapiens) (Q07343 whole entry, looked up): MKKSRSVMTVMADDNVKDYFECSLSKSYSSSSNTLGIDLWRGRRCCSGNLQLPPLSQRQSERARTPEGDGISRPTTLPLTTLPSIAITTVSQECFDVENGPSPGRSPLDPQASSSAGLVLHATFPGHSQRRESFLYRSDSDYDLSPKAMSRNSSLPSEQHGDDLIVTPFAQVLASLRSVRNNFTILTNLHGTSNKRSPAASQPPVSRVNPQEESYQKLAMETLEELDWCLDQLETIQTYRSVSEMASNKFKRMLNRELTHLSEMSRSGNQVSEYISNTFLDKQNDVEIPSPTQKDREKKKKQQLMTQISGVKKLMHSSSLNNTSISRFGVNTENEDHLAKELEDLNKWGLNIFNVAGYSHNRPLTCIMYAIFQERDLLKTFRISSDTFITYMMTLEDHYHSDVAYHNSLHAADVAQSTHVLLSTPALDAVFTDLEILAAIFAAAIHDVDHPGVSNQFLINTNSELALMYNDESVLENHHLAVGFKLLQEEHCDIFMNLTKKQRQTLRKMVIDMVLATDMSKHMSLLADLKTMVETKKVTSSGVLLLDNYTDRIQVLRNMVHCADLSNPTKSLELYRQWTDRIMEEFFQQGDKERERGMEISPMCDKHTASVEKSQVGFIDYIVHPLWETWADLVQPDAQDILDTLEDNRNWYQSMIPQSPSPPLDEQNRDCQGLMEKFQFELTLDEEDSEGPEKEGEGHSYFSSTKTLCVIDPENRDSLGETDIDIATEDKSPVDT
How it was run: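 Cell-based read-out of cAMP via a modified cyclic nucleotide-gated channel and membrane potential dye (535/590 nm) in HEK293 cells expressing PDE4 endogenously. Compounds tested up to 22.9 uM final; 100 uM RO 20-1724 reference.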

[9] = target: alpha-glucosidase (Oryza sativa, rice) (UniProt Q653V4); assay: Counterscreen for Glucocerebrosidase Inhibitors: qHTS Assay for Rice alpha-Glucosidase at pH 5.0 (AID 997);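 note: 0% = full activity with enzyme and -100% = basal without enzyme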
How it was run: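 Rice alpha-glucosidase (4 nM final) with 400 uM 4-methylumbelliferyl-alpha-D-glucopyranoside in citrate buffer pH 5.0, 20 min at room temperature, stopped at pH 10; fluorescence 365/440 nm, compounds 0.7 nM–77 uM, AC50 from Hill fits.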

[10] = qHTS Assay for Lipid Storage Modulators (AID 1519; calls by dose curve); conditions: Drosophila S3 cells, BODIPY lipid droplet/cell ratio, laser cytometry, cells loaded with oleic acid
How it was run: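 Cells seeded at 5,000 per well were treated with compounds over a concentration series and loaded with oleic acid (400 uM, as added). Lipid droplet fluorescence (488 nm excitation, 500-530 nm channel) was read by laser-scanning cytometry and normalized to 20 uM Triacsin C.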

[11] = target: ATP-dependent 6-phosphofructokinase (Trypanosoma brucei brucei) (UniProt O15648); assay: qHTS Assay to Find Inhibitors of T. brucei phosphofructokinase: hit validation (AID 492961); note: % is set by controls: 0 for no effect and ±100 for the full control effect
Chain of ATP-dependent 6-phosphofructokinase (Trypanosoma brucei brucei) (O15648 whole entry, looked up): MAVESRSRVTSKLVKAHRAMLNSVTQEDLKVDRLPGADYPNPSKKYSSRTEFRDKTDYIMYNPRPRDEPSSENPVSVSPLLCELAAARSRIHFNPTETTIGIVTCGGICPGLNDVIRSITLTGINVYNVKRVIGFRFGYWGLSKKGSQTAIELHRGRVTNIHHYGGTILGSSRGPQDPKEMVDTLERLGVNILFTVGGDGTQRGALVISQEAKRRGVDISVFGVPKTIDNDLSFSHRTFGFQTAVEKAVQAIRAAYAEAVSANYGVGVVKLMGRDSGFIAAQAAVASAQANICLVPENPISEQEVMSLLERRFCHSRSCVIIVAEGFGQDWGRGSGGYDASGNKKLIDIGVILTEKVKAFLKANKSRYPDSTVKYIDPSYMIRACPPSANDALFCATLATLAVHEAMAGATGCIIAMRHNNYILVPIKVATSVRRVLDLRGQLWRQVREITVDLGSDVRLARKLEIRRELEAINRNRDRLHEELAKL
How it was run: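 Luminescence from ADP-Glo reports ADP generated as T. brucei PFK (1.25 nM) phosphorylates 0.5 mM fructose-6-phosphate using 0.1 mM ATP. Reactions ran 45 min at room temperature, pH 8.0.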

[12] = target: Ubiquitin carboxyl-terminal hydrolase 1 (Homo sapiens) (UniProt O94782); assay: Inhibitors of USP1/UAF1: Pilot qHTS (AID 504865);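 note: rhodamine fluorescence freed from ubiquitin-rhodamine substrate followed over time; top concentration of the series differs between compounds; % is set by controls: 0 for no effect and ±100 for the full control effect; nearly all actives have a fitted effect of over 35% in size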
Chain of Ubiquitin carboxyl-terminal hydrolase 1 (Homo sapiens) (O94782 whole entry, looked up): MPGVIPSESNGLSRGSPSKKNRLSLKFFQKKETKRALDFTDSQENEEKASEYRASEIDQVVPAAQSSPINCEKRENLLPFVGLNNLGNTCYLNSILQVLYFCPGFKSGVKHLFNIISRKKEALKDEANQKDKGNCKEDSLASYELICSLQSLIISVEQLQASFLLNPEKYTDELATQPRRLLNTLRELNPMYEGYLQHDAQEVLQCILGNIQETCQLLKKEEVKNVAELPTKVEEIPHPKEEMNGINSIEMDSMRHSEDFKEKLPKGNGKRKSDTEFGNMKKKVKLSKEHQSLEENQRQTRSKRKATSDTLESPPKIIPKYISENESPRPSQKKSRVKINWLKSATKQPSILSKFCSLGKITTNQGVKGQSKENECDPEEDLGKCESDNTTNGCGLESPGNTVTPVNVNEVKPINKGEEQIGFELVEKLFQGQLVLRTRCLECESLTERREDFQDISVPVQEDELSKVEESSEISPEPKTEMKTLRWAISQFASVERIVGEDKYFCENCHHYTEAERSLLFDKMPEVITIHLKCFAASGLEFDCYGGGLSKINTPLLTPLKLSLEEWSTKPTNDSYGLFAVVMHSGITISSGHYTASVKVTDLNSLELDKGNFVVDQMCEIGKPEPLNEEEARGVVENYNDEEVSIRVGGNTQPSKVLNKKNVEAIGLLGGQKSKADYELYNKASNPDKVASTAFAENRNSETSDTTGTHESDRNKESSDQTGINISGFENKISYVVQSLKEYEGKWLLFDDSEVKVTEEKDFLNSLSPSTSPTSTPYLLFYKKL
How it was run: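 USP1/UAF1 complex at 1 nM preincubated 15 min at room temperature with compound, then Ub-Rho substrate added at 150 nM final. Fluorescence (480/540 nm) read kinetically in 50 mM HEPES pH 7.8, 0.5 mM EDTA, 1 mM TCEP, 0.1 mg/ml BSA, 0.01% Tween-20.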

[13] = target: Luciferin 4-monooxygenase (Photinus pyralis) (UniProt P08659); assay: Biochemical firefly luciferase enzyme assay for NPC (AID 624030);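 note: purified P. pyralis luciferase at 10 nM with luciferin and ATP substrate; 0% = DMSO and -100% = full luciferase inhibition by PTC124 control; nearly all actives have a fitted effect of over 70% in size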
Chain of Luciferin 4-monooxygenase (Photinus pyralis) (P08659 whole entry, looked up): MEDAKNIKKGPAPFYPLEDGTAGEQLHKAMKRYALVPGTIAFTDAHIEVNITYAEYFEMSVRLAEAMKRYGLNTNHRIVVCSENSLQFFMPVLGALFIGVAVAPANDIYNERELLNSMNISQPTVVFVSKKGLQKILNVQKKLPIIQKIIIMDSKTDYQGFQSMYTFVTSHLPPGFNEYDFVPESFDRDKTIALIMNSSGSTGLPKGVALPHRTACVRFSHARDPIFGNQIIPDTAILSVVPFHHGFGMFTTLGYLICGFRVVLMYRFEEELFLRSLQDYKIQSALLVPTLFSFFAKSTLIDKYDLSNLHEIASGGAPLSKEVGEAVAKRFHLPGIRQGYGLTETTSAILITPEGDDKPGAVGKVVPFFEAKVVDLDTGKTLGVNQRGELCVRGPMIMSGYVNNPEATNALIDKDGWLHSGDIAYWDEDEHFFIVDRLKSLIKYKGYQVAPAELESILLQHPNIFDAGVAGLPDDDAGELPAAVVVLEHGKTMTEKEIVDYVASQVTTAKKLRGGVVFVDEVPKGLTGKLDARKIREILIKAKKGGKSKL
How it was run: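 Purified P. pyralis luciferase at 10 nM in 50 mM Tris Acetate (final), luminescence read within 5 minutes of enzyme addition to compounds. Activity normalised to PTC124 versus DMSO; concentration-response curves classed by r2, magnitude and activity.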

[14] = qHTS profiling for inhibitors of Plasmodium falciparum proliferation (AID 504749);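 note: 0% = DMSO vehicle and full inhibition = artemisinin control; nearly all actives have a fitted effect of over 60% in size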; conditions: P. falciparum in erythrocytes, SYBR Green DNA, 72 h, at 28.7 µM (top of the series)
How it was run: (§1)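 Readout was DNA-dye fluorescence from lysed cultures, ex 485/em 535 nm. Parasitized red cells had grown 72 h with compound; data scaled between 0.29 uM artemisinin and DMSO wells and corrected using vehicle-only plates.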

[15] = test system: AS120; assay: as above; conditions: P. falciparum in erythrocytes, SYBR Green DNA, 72 h; series mostly up to 28.7 µM
How it was run: as §1

[16] = test system: CP238; assay: as above; conditions: P. falciparum in erythrocytes, SYBR Green DNA, 72 h; series mostly up to 12.8 µM
How it was run: as §1

[17] = test system: CP250; assay: as above; conditions: P. falciparum in erythrocytes, SYBR Green DNA, 72 h; series mostly up to 12.8 µM
How it was run: as §1

[18] = test system: CP262; assay: as above; conditions: P. falciparum in erythrocytes, SYBR Green DNA, 72 h; series mostly up to 12.8 µM
How it was run: as §1

[19] = test system: CP265; assay: as above; conditions: P. falciparum in erythrocytes, SYBR Green DNA, 72 h; series mostly up to 12.8 µM
How it was run: as §1

[20] = test system: FAB9; assay: as above; conditions: P. falciparum in erythrocytes, SYBR Green DNA, 72 h; series mostly up to 12.8 µM
How it was run: as §1

[21] = measured here: cell count channel max response
[22] = measured here: lipid channel max response

CO[C@]1(NC(=O)CSCC#N)C(=O)N2C(C(=O)O)=C(CSc3nnnn3C)CS[C@H]21
-5.83%: max response [10, 22]
-7.44%: max response [10, 21]
inactive: activity change, negative = inhibition ([1]; at 17.2 µM (top of the series)) 6.3% | activity change, negative = inhibition ([1]; at 38 µM (top of the series)) 6.07% | Potency [2] | activity change, negative = inhibition ([3]; at 17.2 µM (top of the series)) -17.5% | activity change, negative = inhibition ([3]; at 38 µM (top of the series)) -10.8% | activity, negative = inhibition ([4]; at 17.2 µM (top of the series)) -13.5% | activity, negative = inhibition ([4]; at 38 µM (top of the series)) 0.96% | Potency [5] > 46 µM and > 20.6 µM | Potency [6] > 46 µM and > 20.6 µM | Potency [7] | Potency [8] | outcome [9] | activity change, negative = inhibition ([10]; at 25.7 µM (top of the series)) -1.05% | outcome [11] | Potency [12] | outcome [13] | activity, negative = inhibition ([14]; parasite line A) 11.9% | activity, negative = inhibition ([14]; parasite line B) 2.32% | Potency [15] | Potency [16] | Potency [17] | Potency [18] | Potency [19] | Potency [20]

CN1CCN(c2ncc3nc(-c4ccccc4)c(=O)n(CCC#N)c3n2)CC1
27.5%: max response [10, 22]
active: Potency [2] 20 µM
19.8%: max response [10, 21]
inactive: Potency [5] > 9.22 µM | Potency [6] > 46 µM | Potency [7] | Potency [8] | activity change, negative = inhibition ([10]; at 57.5 µM (top of the series)) 6.29%
